The source made the active and inactive calls.
Key:
[1] = binders of probe aFSTL3 on microarray, primary screen, stem cell growth factor project, biochemical, small-molecule microarray, fluorescence 635/667 (AID 1064); settings: higher = more signal;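 further: measures binding of the biotinylated anti-FSTL3 antibody to printed compounds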
[2] = binders from COS7 lysate, DM2A8 probe, primary screen, torsin A project, cell lysate, small-molecule microarray, fluorescence 635/667 (AID 1065); settings: higher = more signal, COS7 lysate expressing mutant human TOR1A
[3] = binders of probe aFGF2 on microarray, primary screen, stem cell growth factor project, biochemical, small-molecule microarray, fluorescence 635/667 (AID 1067); settings: higher = more signal;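 further: measures binding of biotinylated aFGF2 protein to printed compounds on slides; z-score merges feature fluorescence and signal-to-noise across triplicate slides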
[4] = binders of probe aFGF10 on microarray, primary screen, stem cell growth factor project, biochemical, small-molecule microarray, fluorescence 635/667 (AID 1071); settings: higher = more signal;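 further: score merges 667 nm spot intensity and signal to noise from triplicate slides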
[5] = target: Neurogenic locus notch homolog protein 2 (Homo sapiens) (UniProt Q04721); assay: Notch2 binders on small-molecule microarrays, primary screen, biochemical, small-molecule microarray, 635 nm fluorescence, stem cell growth factors (AID 1073); settings: Notch2 binding, higher = more signal
Sequence of Neurogenic locus notch homolog protein 2 (Homo sapiens) (Q04721 whole entry, looked up, canonical isoform): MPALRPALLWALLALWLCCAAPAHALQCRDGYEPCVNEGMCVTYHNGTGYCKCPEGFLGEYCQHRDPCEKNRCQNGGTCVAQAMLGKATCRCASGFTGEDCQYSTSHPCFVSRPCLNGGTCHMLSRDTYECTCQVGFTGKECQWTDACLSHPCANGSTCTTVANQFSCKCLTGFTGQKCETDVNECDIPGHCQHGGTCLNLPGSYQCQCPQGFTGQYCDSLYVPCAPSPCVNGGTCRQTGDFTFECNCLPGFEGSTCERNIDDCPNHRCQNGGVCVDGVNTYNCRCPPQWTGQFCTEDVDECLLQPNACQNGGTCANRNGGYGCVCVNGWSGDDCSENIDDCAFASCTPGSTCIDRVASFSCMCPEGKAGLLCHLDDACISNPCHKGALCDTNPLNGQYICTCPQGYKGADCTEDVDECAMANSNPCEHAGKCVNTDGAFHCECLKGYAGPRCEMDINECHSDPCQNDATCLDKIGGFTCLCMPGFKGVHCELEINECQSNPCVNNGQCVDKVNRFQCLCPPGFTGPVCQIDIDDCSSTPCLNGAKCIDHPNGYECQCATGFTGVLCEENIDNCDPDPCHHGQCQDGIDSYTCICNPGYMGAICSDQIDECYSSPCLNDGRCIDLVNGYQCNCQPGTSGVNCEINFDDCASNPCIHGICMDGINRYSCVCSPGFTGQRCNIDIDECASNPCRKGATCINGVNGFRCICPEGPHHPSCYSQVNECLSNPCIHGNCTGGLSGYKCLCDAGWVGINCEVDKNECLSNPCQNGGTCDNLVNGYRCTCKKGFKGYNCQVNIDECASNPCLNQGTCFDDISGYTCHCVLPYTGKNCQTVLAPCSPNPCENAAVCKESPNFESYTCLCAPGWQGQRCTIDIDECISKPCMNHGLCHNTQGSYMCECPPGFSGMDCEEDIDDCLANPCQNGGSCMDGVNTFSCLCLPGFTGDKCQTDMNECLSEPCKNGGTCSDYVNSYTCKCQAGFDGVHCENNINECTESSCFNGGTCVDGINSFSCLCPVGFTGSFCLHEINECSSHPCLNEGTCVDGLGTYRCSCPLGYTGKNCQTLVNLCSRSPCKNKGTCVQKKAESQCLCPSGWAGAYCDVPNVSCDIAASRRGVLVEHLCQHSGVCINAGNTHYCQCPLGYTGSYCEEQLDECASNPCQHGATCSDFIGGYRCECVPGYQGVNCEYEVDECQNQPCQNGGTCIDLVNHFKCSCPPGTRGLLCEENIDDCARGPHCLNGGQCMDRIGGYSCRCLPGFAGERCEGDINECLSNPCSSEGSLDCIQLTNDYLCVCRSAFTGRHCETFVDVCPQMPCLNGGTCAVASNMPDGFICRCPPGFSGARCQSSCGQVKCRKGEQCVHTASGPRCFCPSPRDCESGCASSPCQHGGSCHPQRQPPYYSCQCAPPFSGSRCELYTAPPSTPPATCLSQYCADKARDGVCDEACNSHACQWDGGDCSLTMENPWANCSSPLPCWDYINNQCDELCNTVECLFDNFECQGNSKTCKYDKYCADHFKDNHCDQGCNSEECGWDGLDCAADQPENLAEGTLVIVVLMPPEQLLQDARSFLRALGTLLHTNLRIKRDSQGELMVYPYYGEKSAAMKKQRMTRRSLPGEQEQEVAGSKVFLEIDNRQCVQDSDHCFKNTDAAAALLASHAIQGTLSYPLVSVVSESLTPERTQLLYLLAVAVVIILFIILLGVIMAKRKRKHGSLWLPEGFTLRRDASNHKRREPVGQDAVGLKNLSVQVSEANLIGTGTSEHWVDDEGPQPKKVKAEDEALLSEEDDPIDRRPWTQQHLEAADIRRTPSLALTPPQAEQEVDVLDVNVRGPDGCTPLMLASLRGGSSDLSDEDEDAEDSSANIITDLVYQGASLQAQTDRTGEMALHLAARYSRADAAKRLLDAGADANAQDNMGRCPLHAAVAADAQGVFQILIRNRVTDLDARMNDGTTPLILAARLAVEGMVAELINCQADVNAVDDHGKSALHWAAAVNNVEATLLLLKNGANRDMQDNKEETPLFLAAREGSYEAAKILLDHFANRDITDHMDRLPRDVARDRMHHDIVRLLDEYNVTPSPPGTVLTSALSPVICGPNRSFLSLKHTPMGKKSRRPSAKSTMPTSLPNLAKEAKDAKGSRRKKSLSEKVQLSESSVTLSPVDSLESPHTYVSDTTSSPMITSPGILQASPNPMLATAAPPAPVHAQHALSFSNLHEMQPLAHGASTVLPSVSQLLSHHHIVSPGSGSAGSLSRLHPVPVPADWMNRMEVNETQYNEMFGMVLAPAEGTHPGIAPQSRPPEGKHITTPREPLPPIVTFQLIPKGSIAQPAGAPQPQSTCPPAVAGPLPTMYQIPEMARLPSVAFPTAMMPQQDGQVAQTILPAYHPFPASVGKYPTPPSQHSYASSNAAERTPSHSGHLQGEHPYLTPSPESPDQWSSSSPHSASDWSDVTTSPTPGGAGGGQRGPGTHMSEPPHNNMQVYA

[6] = target: Pro-neuregulin-1, membrane-bound isoform (Homo sapiens) (UniProt Q02297); assay: NRG1 binders on small-molecule microarrays, primary screen, psychiatric disease protein project, biochemical, small-molecule microarray, fluorescence 635/667 (AID 1075); settings: NRG1 binding, 635 nm fluorescence, higher = more signal;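 further: score combines 667 nm spot fluorescence with signal to noise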
Sequence of Pro-neuregulin-1, membrane-bound isoform (Homo sapiens) (Q02297 whole entry, looked up, the tested form may be a part, canonical isoform): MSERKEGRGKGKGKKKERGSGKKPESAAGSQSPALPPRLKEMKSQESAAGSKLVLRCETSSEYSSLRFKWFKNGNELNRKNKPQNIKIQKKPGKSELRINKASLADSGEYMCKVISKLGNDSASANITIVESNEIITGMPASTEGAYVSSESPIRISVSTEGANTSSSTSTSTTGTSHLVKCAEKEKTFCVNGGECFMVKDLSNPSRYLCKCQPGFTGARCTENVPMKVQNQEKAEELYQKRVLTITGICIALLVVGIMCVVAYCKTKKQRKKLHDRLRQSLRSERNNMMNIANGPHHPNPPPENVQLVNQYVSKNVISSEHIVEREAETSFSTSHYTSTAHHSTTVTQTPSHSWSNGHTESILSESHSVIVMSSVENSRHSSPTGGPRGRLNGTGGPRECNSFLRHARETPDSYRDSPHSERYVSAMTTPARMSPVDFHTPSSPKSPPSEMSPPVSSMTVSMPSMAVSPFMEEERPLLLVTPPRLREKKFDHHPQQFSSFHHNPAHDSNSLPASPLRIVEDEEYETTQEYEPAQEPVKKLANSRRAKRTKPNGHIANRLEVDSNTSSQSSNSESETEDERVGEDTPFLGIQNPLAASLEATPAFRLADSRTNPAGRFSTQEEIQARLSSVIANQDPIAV

[7] = test system: Neuregulin-1 EGF-like domain; assay: binders of neuregulin-1 EGF-like domain, primary screen, biochemical, small-molecule microarray, 635 nm fluorescence (AID 1081); settings: small-molecule microarray binding, higher = more signal;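 further: binding of the protein to compounds printed on small-molecule microarray slides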
[8] = FRG1 promoter luciferase signal modulators, primary screen, FRG1 inhibition for FSHD, cell-based, C2C12 myotubes, firefly/Renilla luciferase, luminescence (AID 1084); settings: higher = more signal, called active from +8 up or from −8 down
[9] = binders of probe aFST on microarray, primary screen, stem cell growth factor project, biochemical, small-molecule microarray, fluorescence 635/667 (AID 1086); settings: higher = more signal;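 further: score merges 667 nm fluorescence with signal-to-noise of each printed compound spot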
[10] = binders of probe aHhip on microarray, primary screen, stem cell growth factor project, biochemical, small-molecule microarray, fluorescence 635/667 (AID 1087); settings: higher = more signal;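 further: score merges spot fluorescence at 667nm with spot signal to noise ratio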

SMILES	composite z-score [1]	composite z-score [2]	composite z-score [3]	composite z-score [4]	composite z-score [5]	composite z-score [6]	composite z-score [7]	z-score [8]	composite z-score [9]	composite z-score [10]
COC(=O)[C@@]1(Cc2ccc(OC)cc2)[C@H]2c3cc(C(=O)N4CCCC4)n(CCc4ccccn4)c3C[C@H]2CN1C(=O)c1ccccc1	0.587	-0.0862	0.233	0.291	1.42	1.81	1.13	3.33 (inactive)	0.462	0.251
O=C(NCCN1CCOCC1)[C@@H]1c2ccccc2C(=O)N(Cc2cc(F)cc(C(F)(F)F)c2)[C@H]1c1ccc(CO)cc1	-0.0058	1.09	-0.188	-0.71	-0.987	1.25	0.591	-0.0497 (inactive)	-0.234	-0.199
CC(=O)NCCCC[C@@H]1NC(=O)[C@@H]2C[C@H](C(=O)NCCCCCC[N+](C)(C)C)[C@H](c3cccc(OCCO)c3)N2C1=O	-0.0722	1.23	-0.0098	0.498	0.0496	1.52	1.35	3.12 (inactive)	0.715	-0.0296
O=C1O[C@H](c2ccccc2)[C@H](c2ccccc2)N2[C@H]1[C@@H](C(=O)NC[C@H](O)c1ccccc1)[C@]1(C(=O)Nc3ccc(C#CC4(O)CCCCCC4)cc31)[C@H]2c1ccccc1OCCO	-0.267	0.444	-0.136	0.566	0.967	0.911	1.12	-0.369 (inactive)	0.0026	-0.0645
C=CCN1C(=O)[C@]2(COC(c3ccc(OCCCO)cc3)=N2)Cc2ccccc21	0.842	0.33	0.136	0.115	0.595	0.977	1.08	-0.664 (inactive)	0.258	-0.3
[N-]=[N+]=NCc1ccccc1C[C@]1(C(=O)NCCN2CCOCC2)N=C(c2ccc(OCCCO)cc2)O[C@H]1c1ccccc1CN=[N+]=[N-]	-0.199	-0.671	0.0011	1.12	1.03	1.11	1.2	-0.0883 (inactive)	1.26	0.0139
COC(=O)[C@@]1(Cc2ccc(F)cc2)[C@H]2c3cc(C(=O)N4CCCC4)n(Cc4ccc(Cl)c(C(F)(F)F)c4)c3C[C@H]2CN1C(=O)c1ccccc1	2	0.554	0.713	1.04	1.73	1.61	1.14	0.339 (inactive)	2.44	3.55
COc1ccc([Si](C)(C)[C@H]2[C@H](CC(=O)N3CCC[C@H]3CO)O[C@@]3(C(=O)N(c4ccccc4)c4ccccc43)[C@@H]2C)cc1	-0.371	0.509	-0.17	0.134	-0.568	0.0644	1.05	-1.74 (inactive)	0.0963	-0.261
O=C1OCCC=C[C@H]2OC34C=CCN(CCN5CCOCC5)C(=O)[C@H]3N(CCO)C(=O)[C@@H]4C12 (stereo not given in full)	-0.217	1.12	-0.179	0.127	-0.621	-0.714	0.916	-0.0663 (inactive)	-0.569	-0.489
O[C@@H](Cc1ccccc1)[C@@H](/C=C/c1ccccc1)NCc1ccccc1Br	0.686	-1.36	-0.176	-1.09	-1.31	-0.803	-0.639	-0.926 (inactive)	-0.579	-0.475
NC(=O)NCC#Cc1ccc2c(c1)[C@]1(C(=O)N2)[C@H](C(=O)NC[C@H](O)c2ccccc2)[C@H]2C(=O)O[C@H](c3ccccc3)[C@H](c3ccccc3)N2[C@@H]1c1ccccc1OCCO	-0.226	0.0051	-0.0934	0.0263	-0.686	1.21	0.997	-0.167 (inactive)	0.213	-0.0994
O=C(NCC(O)CO)[C@@]1(Cc2ccccc2)N=C(c2ccc(OCCCO)cc2)O[C@H]1c1ccccc1 (stereo not given in full)	1.32	0.691	0.16	0.36	-0.0617	1.39	1.26	-1.89 (inactive)	1.08	0.415
COC(=O)[C@@]1(Cc2ccc(OC)cc2)[C@H]2c3cc(C(=O)N4CCCC4)n(CCN4CCOCC4)c3C[C@H]2CN1C(=O)c1ccccc1	2.56	0.553	1.01	1.47	1.59	2.23	1.37	0.877 (inactive)	2.71	3.48
C=CC[C@@]1(C(N)=O)N=C(c2ccc(OCCCO)cc2)O[C@@H]1c1ccccc1N=[N+]=[N-]	1.68	0.444	0.069	1.08	1.13	1.5	1.34	2.64 (inactive)	1.03	0.0769
C=CCCN(CC#C[C@H]1Oc2ccccc2S(=O)(=O)N2CCC[C@@H]12)S(=O)(=O)c1ccc(C)cc1	-0.141	-0.0385	-0.0717	0.61	-0.271	0.353	0.476	-4.31 (inactive)	0.0279	0.0373
CC(=O)N1Cc2ccccc2C[C@@]2(N=C(c3ccc(OCCCO)cc3)O[C@H]2c2ccccc2)C1=O	0.136	0.0287	0.0933	0.145	1.09	1.54	1.31	-3.53 (inactive)	1.55	-0.393
